Compound activity deposited in PubChem BioAssay by University of Kansas High Throughput Screening Laboratory.
The sample as a whole holds a higher share of hits than the screen did.
Pf apPOL block: Pf-apPOL inhibitors, biochemical, fluorescence; Plasmodium falciparum apicoplast DNA polymerase (apPOL); Recombinant Pf-apPOL, molecular beacon fluorescence, 1.5 h; inhibition, % at 10 µM; 210,000 tested, 0.25% active
mHTT CaM bind: mutant huntingtin-calmodulin interaction inhibitors – biochemical, AlphaScreen, primary screen. AlphaScreen His-mHTT/GST-CaM binding, luminescence. inhibition, % at 15 µM. P42858. 190,000 tested, 3.6% active. AID 1671202, 2021;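 also: 0% = both proteins with DMSO and 100% = one protein alone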
Target sequence (P42858 whole entry, looked up, stated change not applied): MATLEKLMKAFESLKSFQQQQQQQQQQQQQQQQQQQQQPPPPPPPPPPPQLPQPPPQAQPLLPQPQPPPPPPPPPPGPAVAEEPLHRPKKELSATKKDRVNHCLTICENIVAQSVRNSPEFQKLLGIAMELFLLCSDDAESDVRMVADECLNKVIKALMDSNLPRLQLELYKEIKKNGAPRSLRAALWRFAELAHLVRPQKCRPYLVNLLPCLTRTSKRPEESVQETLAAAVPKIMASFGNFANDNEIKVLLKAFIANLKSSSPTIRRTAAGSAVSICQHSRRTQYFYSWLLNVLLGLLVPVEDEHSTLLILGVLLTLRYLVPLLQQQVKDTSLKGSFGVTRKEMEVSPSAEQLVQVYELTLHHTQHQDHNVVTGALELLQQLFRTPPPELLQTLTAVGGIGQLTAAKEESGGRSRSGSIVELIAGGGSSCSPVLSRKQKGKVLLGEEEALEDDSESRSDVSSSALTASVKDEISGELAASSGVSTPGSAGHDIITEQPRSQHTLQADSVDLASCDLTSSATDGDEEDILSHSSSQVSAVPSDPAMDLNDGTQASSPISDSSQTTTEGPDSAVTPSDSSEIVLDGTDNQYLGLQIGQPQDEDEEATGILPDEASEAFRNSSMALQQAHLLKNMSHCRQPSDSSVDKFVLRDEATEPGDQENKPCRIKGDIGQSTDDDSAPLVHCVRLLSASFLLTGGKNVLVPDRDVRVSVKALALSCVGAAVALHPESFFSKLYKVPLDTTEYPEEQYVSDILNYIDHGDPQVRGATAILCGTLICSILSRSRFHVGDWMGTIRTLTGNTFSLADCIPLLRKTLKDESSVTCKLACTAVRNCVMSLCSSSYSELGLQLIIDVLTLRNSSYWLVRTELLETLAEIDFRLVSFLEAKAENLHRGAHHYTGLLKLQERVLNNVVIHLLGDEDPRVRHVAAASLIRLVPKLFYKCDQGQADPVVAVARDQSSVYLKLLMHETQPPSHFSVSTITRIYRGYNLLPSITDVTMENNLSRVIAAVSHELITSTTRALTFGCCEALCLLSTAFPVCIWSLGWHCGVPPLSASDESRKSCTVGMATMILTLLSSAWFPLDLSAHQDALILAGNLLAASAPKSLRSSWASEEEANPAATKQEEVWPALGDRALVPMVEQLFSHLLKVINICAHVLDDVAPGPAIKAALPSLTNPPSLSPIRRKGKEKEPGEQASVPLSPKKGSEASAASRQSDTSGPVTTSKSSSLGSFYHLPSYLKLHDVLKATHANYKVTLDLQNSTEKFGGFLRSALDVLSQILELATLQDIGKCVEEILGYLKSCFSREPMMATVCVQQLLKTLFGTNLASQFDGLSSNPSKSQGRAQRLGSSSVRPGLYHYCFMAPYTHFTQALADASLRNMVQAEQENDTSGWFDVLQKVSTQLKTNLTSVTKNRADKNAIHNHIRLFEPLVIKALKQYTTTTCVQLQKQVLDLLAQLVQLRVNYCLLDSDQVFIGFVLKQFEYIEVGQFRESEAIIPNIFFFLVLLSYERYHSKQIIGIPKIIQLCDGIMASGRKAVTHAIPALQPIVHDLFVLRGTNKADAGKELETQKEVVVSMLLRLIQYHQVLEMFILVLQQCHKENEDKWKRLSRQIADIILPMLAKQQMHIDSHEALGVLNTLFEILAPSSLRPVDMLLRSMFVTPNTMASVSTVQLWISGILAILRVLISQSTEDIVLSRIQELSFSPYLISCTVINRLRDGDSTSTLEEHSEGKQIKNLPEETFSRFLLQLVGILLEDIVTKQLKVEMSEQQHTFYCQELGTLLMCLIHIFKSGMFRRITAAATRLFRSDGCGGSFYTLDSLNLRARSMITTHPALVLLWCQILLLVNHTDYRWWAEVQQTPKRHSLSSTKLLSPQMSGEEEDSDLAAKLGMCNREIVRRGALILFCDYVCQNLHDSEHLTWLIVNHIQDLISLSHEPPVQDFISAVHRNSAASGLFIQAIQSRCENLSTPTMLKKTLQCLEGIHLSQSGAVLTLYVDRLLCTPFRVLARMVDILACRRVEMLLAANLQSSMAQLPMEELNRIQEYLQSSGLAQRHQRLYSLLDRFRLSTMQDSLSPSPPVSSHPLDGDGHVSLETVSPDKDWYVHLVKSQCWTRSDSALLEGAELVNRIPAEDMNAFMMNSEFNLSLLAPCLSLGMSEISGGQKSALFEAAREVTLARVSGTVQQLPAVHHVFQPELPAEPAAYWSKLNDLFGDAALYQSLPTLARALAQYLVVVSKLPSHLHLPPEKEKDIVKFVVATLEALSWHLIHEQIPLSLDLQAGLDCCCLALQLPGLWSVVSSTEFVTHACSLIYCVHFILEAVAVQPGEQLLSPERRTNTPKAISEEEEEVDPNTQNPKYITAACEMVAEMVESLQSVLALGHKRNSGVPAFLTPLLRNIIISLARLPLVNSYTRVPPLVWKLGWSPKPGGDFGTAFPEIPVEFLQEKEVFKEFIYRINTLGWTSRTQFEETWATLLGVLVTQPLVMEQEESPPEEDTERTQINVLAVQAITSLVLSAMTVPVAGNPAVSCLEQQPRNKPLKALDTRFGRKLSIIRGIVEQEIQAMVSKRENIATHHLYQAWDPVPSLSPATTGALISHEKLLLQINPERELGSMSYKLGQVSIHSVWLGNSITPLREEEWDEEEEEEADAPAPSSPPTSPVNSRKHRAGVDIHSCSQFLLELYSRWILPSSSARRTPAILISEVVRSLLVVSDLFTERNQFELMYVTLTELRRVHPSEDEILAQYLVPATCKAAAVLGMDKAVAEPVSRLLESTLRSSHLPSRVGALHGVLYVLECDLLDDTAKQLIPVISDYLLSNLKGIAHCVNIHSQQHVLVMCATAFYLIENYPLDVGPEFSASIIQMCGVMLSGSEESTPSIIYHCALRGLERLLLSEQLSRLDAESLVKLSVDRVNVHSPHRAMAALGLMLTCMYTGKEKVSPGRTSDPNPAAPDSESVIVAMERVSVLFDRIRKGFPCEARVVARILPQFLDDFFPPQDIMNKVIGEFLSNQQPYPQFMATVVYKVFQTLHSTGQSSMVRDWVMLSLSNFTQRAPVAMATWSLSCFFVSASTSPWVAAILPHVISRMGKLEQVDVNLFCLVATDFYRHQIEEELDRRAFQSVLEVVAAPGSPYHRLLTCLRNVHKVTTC
* hit, by the source's call; . = not tested or not shown; + = active, no number. Rule as the data show it: active = inhibition above about 50%; inactive = the rest.

SMILES | Pf apPOL block | mHTT CaM bind
CCOc1ccc(NS(=O)(=O)c2ccc(NS(=O)(=O)c3ccccc3)cc2)cc1 | -4 | -3
O=C1CC(NC23CC4CC(CC(C4)C2)C3)C(=O)N1Cc1ccccc1 (stereo not given) | -1 | -10
COc1cccc2cc(C(=O)Nc3nccs3)c(=Nc3cccc(C)c3)oc12 | -4 | -4
O=[N+]([O-])c1cccc(-c2noc(-c3cccc(I)c3)n2)c1 | -2 | 3
O=C(CCc1nc(-c2ccccn2)no1)NCc1ccc2c(c1)OCO2 | 0 | .
C=CCSc1nc2c(c(-c3ccc(C)o3)c1C#N)CCCC2 | -24 | -24
CSC1=NSC2=NC(=O)/C(=C\c3ccc(C)o3)C(=N)N12 | 7 | 1
Fc1ccc(N2COc3ccc(Cl)cc3C2)cc1 | -5 | 50*
Cc1cc(/C=N/NC(N)=S)c(C)n1-c1sc2c(c1C#N)CCCC2 | . | +
O=C(c1cc2c(s1)CCC(C(=O)N1CCN(c3ccccn3)CC1)C2)N1CCCCC1 (stereo not given) | -3 | 5
CC(O)C#CC1(C)CCCC(C)(C)O1 (stereo not given) | -4 | -6
CCCn1c(C(O)c2cccc3c2OCO3)nc2ccccc21 (stereo not given) | 5 | 3
COCCCn1c(-c2cccc([N+](=O)[O-])c2)nc(=S)c2c1CCCC2 | -2 | -3
CCc1c(C)c(C#N)c2nc3ccccc3n2c1NCCCN(C)C | 60* | -4
O=C(Nc1ccc([N+](=O)[O-])cc1)c1ncn[nH]1 | -3 | 88*
O=C1C(=O)N(Cc2cccc(C(F)(F)F)c2)c2ccccc21 | -5 | 48
COc1ccc(C2=NN(C(=O)CN3CCOCC3)C(c3ccccc3Cl)C2)cc1 (stereo not given) | -5 | 21
COCC(=O)N1CCCC2(C1)Nc1ccccc1NC2=NC(C)(C)C (stereo not given) | 0 | 64*
CCc1c(O)nc2ccccn2c1=O | 73* | -8
O=C(NCc1ccccc1Cl)c1c(O)c2cccc3c2n(c1=O)CC3 | -2 | -2
N#C/C(=C\c1ccc(Cl)cc1)c1nc(-c2ccc([N+](=O)[O-])cc2)cs1 | -2 | -3
O=S(=O)(c1ccc(-c2csc(=Nc3ccc(Cl)cc3)n2CCCO)cc1)N1CCCC1 | -12 | 55*
Cc1cccc(S(=O)(=O)N2CC3CN(S(=O)(=O)c4c(C)noc4C)CC(C2)O3)c1 | -6 | -10
Oc1c(C(Nc2ccccn2)c2ccc(Br)cc2)ccc2cccnc12 (stereo not given) | 0 | 94*
Cc1ccc(N2C(=O)CSC2c2ccc([N+](=O)[O-])cc2)cc1 (stereo not given) | 0 | 8
SMILES | Pf apPOL block | mHTT CaM bind
CCCc1ccc(S(=O)(=O)N2CCC(CN3CCC(C)CC3)CC2)cc1 | 0 | -11
COc1ccc(Nc2nccc(C3CCCN(C(=O)c4ccc(C#N)cc4)C3)n2)cc1 (stereo not given) | -5 | 12
COc1ccc(N2CCN(CC(O)COc3ccc(Cl)cc3C)CC2)cc1 (stereo not given) | -2 | 76*
COC(=O)c1sccc1NC(=O)N1CCCC1c1ccccc1Cl (stereo not given) | -9 | 0
Cc1cccc(N2CCN(C(=O)c3sc(Nc4ccc(F)cn4)nc3C)CC2)c1 | -4 | 85*
O=C(CCn1nnc2ccccc2c1=O)N1CCN(Cc2ccsc2)CC1 | -6 | -3
c1csc(-c2nc3sc(-c4cccs4)nc3s2)c1 | 1 | -16
CCOC(=O)c1ccc(NC2OC(=O)c3c2ccc(OC)c3OC)cc1 (stereo not given) | 0 | -4
O=C(O)c1ccc(N2N=C(/C=C/c3ccccc3)CC2c2ccccc2)cc1 (stereo not given) | 1 | -26
COc1ccccc1CNc1ccc2c(c1)ncn2-c1ccccc1OC | 1 | 62*
O=C1c2c(O)cc(O)cc2OC(c2ccc(O)c(O)c2)C1O (stereo not given) | 0 | .
Cc1cc[n+](CC(=O)N(c2ccccc2)C(C)C)cc1 | -3 | 0
COc1ccc(N2CCN(S(=O)(=O)c3ccc(OC)c(Br)c3)CC2)cc1 | 4 | -2
O=C(NCc1ccccc1Cl)C(=O)NCC1(c2ccccc2)CCOCC1 | -2 | -21
COc1cc(C2C(C#N)=C(N)N(c3ccccc3)C3=C2C(=O)CCC3)cc(OC)c1OC (stereo not given) | -2 | 10
CCCN1CCN(C(=O)C2CCN(c3cn[nH]c(=O)c3)CC2)CC1 | -3 | 3
O=C(NCCC1=CCCCC1)C(=O)NCC1(c2cccs2)CCCC1 | 1 | -6
Cc1cc(Nc2ccc(C(N)=O)cc2)n2nc(C)c(-c3ccccc3)c2n1 | -6 | 74*
Clc1cccc(C2Nc3cccc4cccc(c34)N2)c1 | . | 82*
Clc1cccc(C2Oc3ccccc3C3CC(c4ccccc4)=NN32)c1 (stereo not given) | . | -7
CCOc1cccc(CNc2ccc(F)c(Cl)c2)c1O | 1 | 63*
C=CC(COCc1ccccc1)N(Cc1ccc(OC)cc1)S(=O)(=O)c1ccccc1Br (stereo not given) | -2 | -8
N#CC1=C2N=C(N)c3c(sc4c3CCCCC4)N2C2=C(C(=O)CCC2)C1c1cccnc1 (stereo not given) | -6 | 61*
CCOc1ccc(N(CC(=O)NCc2ccncc2)S(C)(=O)=O)cc1 | -6 | -1
Cc1ccc(C)c(S(=O)(=O)N=C2C=CC(=O)C=C2)c1 | -4 | 51*
SMILES | Pf apPOL block | mHTT CaM bind
Cc1cccc(CNC(=O)c2nn(C)c3c2CN(C(=O)C(C)C)CC3)c1 | 67* | 41
C=CCSc1nnc2c(n1)OC(/C=C/c1ccco1)Nc1ccccc1-2 (stereo not given) | -8 | 30
Cn1nccc1C(=O)NCc1ccc(N2CCCCCC2)nc1 | -5 | 6
CCN1c2cc(C)ccc2-n2cccc2C12CCN(C(=O)NCC1CCCO1)CC2 (stereo not given) | 2 | 65*
COc1ccc(CN2C[C@H](Cc3ccccc3)[C@@H](CC(=O)Nc3ccccc3)C2=O)cc1 | -7 | 68*
CCC(C)c1ccccc1OCC(O)CNC(C)(C)C(C)(C)C (stereo not given) | -6 | 100*
COc1ccc(OC)c(N2C(=O)CCC2(C)C(=O)NCCC(C)C)c1 (stereo not given) | -4 | -8
CC(C)C(=O)Nc1ccc2c(c1)C(N1CCOCC1)=Nc1ccccc1O2 | -5 | 13
Cc1cccc2nc(CSc3ncc(C#N)c(N)n3)cc(=O)n12 | 5 | 10
